Rows were chosen to be rich in hits. Some 2.2% of all compounds tested hit in one or more screens of this group.
Beta cell apopt: blocks beta cell apoptosis | INS-1E cytokine-induced death, ATP luminescence, 48 h; percent of positive-control rescue, neutral wells zero | protection from apoptosis, % (test concentration not listed) | hit rate 0.8% among 300,000 | AID 435005;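 active = Every replicate reaches about 75%, or at least half do and their mean reaches it too, limit read from the data; inconclusive = At least half of replicates reach the limit but their mean does not; inactive = Under half of replicates reach the limit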;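 note: higher means more ATP so stronger rescue from cytokine killing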
CSC inhib: blocks cancer stem cells; cancer stem cell-like cells viability, luminescence; inhibition, % at 7.5 µM; hit rate 1.1% among 300,000; AID 2717; in the data active = inhibition above about 75%; inconclusive = no clear call, values can overlap the other calls; tested in HMLE shEcad cells
PfHsp90 yeast 2: reduces growth (ATP signal) of yeast expressing P. falciparum Hsp90 | inhibition, % at 9.4 µM | S. cerevisiae expressing PfHsp90, BacTiter-Glo ATP, 48 h; yeast lacking PDR1 and PDR3 efflux regulators | hit rate 0.32% among 310,000;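 active = every replicate shows inhibition above about 80%, whatever the replicate mean, limit read from the data; inconclusive = mean inhibition reaches the set limit but some replicate falls short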
Calb FLC: affects C. albicans growth with fluconazole; C. albicans CaCi-2 (fluconazole-resistant clinical isolate) + fluconazole, Alamar Blue growth, 48 h; growth inhibition, % (no concentration beside the values); hit rate 0.57% among 300,000;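 active = growth inhibition above about 58% in most replicates, limit read from the data, passing the limit was not always enough; inconclusive = exactly half the replicates above a set limit; inactive = most replicates below a set limit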;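 note: all wells also contain fluconazole at 8 µg/ml as a sub-toxic cotreatment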
Shn3 inh set2: Schnurri-3 reporter inhibition in Clone20 osteoblasts | Clone20 osteoblast Shn3 3'UTR firefly luciferase, 24 h | inhibition, % at 12.5 µM | hit rate 0.52% among 360,000;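 active = mean inhibition of at least 75% with every replicate also reaching 75%; inconclusive = mean inhibition at least 75% but some replicate below; inactive = mean inhibition below 75%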
Hits are given with their value; n = inactive; u = inconclusive; x = not tested or not shown.

SMILES	Beta cell apopt	CSC inhib	PfHsp90 yeast 2	Calb FLC	Shn3 inh set2
CCc1ccc(NC(=O)c2cccnc2)cc1	n	n	x	n	n
[O-][n+]1onc2c1CCc1c-2nn(-c2ccccc2Cl)[n+]1[O-]	96	n	n	n	n
Cc1cccc2c1-c1sc(C(=O)Nc3ccccc3N3CCN(C)CC3)cc1CO2	n	101.8	n	u	n
C[C@H](O)[C@@H]1C(=O)N2CCc3c([nH]c4ccccc34)[C@@H]2C[C@@H]1N(C)Cc1ccc2c(c1)OCO2	x	x	x	x	n
Cc1ccc(C)c(S(=O)(=O)N2CCN(Cc3ccc(O)c4ncccc34)CC2)c1	87.2	n	n	109.9	90.8
O=C(O)C[C@H](O)C[C@H](O)/C=C/c1c(C2CC2)nc2ccccc2c1-c1ccc(F)cc1	x	x	x	102.9	x
Cc1ccn2c(Nc3ccccc3C)c(-c3ccccn3)nc2c1	94	n	n	n	u
COCCNc1c(-c2cc3ccc(C)c(C)c3[nH]c2=O)nc2ccccn12	n	n	n	n	n
O=c1oc(-c2ccccc2)cc2ccccc12	x	x	x	x	n
CCC(C)CCN1CCN=C1Nc1ccccc1 (configuration not stated)	n	n	n	x	n
O=C(/C=C/Sc1ccccc1)c1ccc(Cl)cc1	n	102	n	n	n
C[C@@H]1CN([C@@H](C)CO)S(=O)(=O)c2ccc(C#Cc3cccc(F)c3)cc2O[C@@H]1CN(C)CC1CC1	x	x	x	x	n
CCOC(=O)c1nc(S(C)(=O)=O)ncc1N1CCOCC1	x	x	n	n	n
COC(=O)c1cc(S(=O)(=O)NCCc2sccc2C)c[nH]1	n	n	n	n	n
Cc1ccc(-c2nnc(NC(=O)c3ccco3)o2)c(C)c1	n	n	n	u	n
S=c1[nH]nc(-c2cc(-c3ccccc3)n[nH]2)n1/N=C/C(Br)=C/c1ccccc1	u	83	x	n	n
Cc1cccc(N=N/C(=C\O)C(=O)c2ccc(Br)cc2)c1	x	n	n	n	n
O=C1C(N2CCOCC2)=C(n2nnc3ccccc32)C(=O)c2ccccc21	120	110	n	n	n
COc1ccc(NC(=O)/C=C/c2cc(Br)ccc2OC)cc1	n	n	n	n	n
NS(=O)(=O)c1ccc(CCNS(=O)(=O)c2ccc(Cl)nc2)cc1	n	n	n	n	n
O=[N+]([O-])c1cc(Cc2ccccc2)cc(C=Nc2ccc(N3CCOCC3)cc2)c1O	n	n	106.1	n	n
Cc1cccc(C)c1NC(=O)c1nc(S(=O)(=O)Cc2ccccc2)ncc1Cl	x	x	n	n	96
CS(=O)(=O)c1ccc(C(=O)OCC(=O)NC23CC4CC(CC(C4)C2)C3)cc1[N+](=O)[O-]	n	155	n	n	n
O=S(=O)(Nc1ccc(O)c(Sc2nc3ccccc3s2)c1)c1cccc2ccccc12	n	81	n	n	n
CCOC(=O)c1c(-c2ccccc2)oc2ccc(OCC(O)CN(C)C)cc12 (configuration not stated)	x	n	n	94	n
SMILES	Beta cell apopt	CSC inhib	PfHsp90 yeast 2	Calb FLC	Shn3 inh set2
CCCCn1c(SCC(N)=O)nc2sc3c(c2c1=O)CCC3	n	99	n	n	n
CCN(CC)S(=O)(=O)c1ccc(Oc2ccccc2)c(N)c1	n	n	n	n	n
Oc1ccc(N=Nc2ccc3c(c2)OCO3)c2ccccc12	99.0	140.0	x	n	x
Cc1nn(CCc2nn[nH]n2)c2nc(-c3ccc(C4CCCCC4)cc3)cc(C(F)(F)F)c12	n	110	x	n	n
CCn1cc(C2=NC(CC(C)C)CO2)c2ccccc21 (configuration not stated)	n	x	n	n	n
O=C1OC(c2ccccc2)(c2ccc3cc(O)ccc3c2)c2ccccc21 (configuration not stated)	x	x	113	x	n
CCN(CC)CCNC(=O)c1ccc(NC(=O)c2cn(-c3ccccc3)nc2-c2cccs2)cc1	78.5	n	n	n	n
Cc1ccc(CNC(=O)C2CCC(=O)N(C3CCCC3)C2)c(F)c1F (configuration not stated)	n	n	n	n	n
COc1c(Br)cc([N+](=O)[O-])c(OC)c1C(=O)NC(=O)Nc1cc(Cl)cc(Cl)c1	x	x	n	n	n
Cc1onc(-c2c(Cl)cccc2Cl)c1NC(=O)NNc1ccccc1	n	n	n	n	n
Nc1ccc(N2CCN(c3cccc(Cl)c3)CC2)cc1	n	n	n	101	n
Oc1ccc(CN2CCC(Cc3ccccc3)CC2)c2cccnc12	x	x	x	112.3	x
Cc1cc2c(SCC(=O)NC3CCCC3)ncnc2s1	n	x	n	n	n
Nc1nc(N)c2[nH]c(-c3ccccc3)nc2n1	x	x	n	n	n
Oc1ccc(CN2CCN(c3ccccc3)CC2)c2cccnc12	n	n	n	n	n
O=C(CCS(=O)(=O)c1ccc(F)cc1)N1CCOCC1	n	n	n	n	n
CC(=O)Nc1nc(SCC(=O)NCc2ccc(F)cc2)[nH]c(=O)c1NC(=O)c1cccs1	n	n	n	n	n
COCC(=O)OC1CCn2c1nc1c2C(=O)C(C)=C(NC(C)=O)C1=O (configuration not stated)	x	x	n	x	88.7
FC(F)(F)c1cccc(NC(=S)NNC(=S)Nc2ccc(Cl)cc2)c1	n	132	x	n	x
Cc1ccc(S(=O)(=O)NC(=O)c2ccc(F)cc2)c(C)c1	n	n	n	n	n
Cc1cc(NC(=O)c2c(-c3c(F)cccc3Cl)noc2C)no1	n	n	n	n	n
CCOC(=O)N1CCN(Cc2ccccn2)CC1	n	n	n	u	n
CCCOc1ccc(/C=N/Nc2ccccc2[N+](=O)[O-])c(O)c1	n	x	n	n	n
COc1ccc(CNC(=O)CSc2nnc(-c3ccc(NC(C)=O)cc3)n2C)cc1	n	x	n	n	n
CCN(CC)CC(C)(C)C(=O)/C=C/c1ccc(/C=C/C(=O)C(C)(C)CN(CC)CC)cc1	x	x	n	x	98.3
SMILES	Beta cell apopt	CSC inhib	PfHsp90 yeast 2	Calb FLC	Shn3 inh set2
CCC[n+]1c2ccccc2cc2ccccc21	n	n	n	94	n
COc1cc(/C=C(\C#N)C(=O)N2CCOCC2)cc(Br)c1O	n	n	n	n	n
COc1ccc(C(C(=O)NC2CCCCC2)N(C(=O)CCl)c2cccc(Cl)c2)cc1 (configuration not stated)	99	109	n	n	92
CCOc1ccccc1/C=N/Nc1ccc(Cl)nn1	n	n	n	n	n
Cc1cc(C)c(NS(=O)(=O)c2cccc3cccnc23)c(C)c1	n	n	n	73.3	n
CC(C)c1ccc(S(=O)(=O)/N=C2\C=C(NS(=O)(=O)c3ccccc3)C(=O)c3ccccc32)cc1	x	n	n	n	n
Cc1nc(Nc2ccc(Cl)cc2)c2nnn(Cc3ccccc3)c2n1	n	n	n	n	n
NS(=O)(=O)c1ccc(NC(=O)c2ccc(CNS(=O)(=O)c3cc(C(F)(F)F)ccc3Cl)cc2)cc1	n	n	n	n	x
O=C(Nc1ccc(C(=O)Nc2ccccc2Cl)cc1)c1cccnc1	99	n	n	n	n
O=C(c1ccc(Cl)cc1)C(CN1CCCCC1)c1ccccc1 (configuration not stated)	91	95	n	n	n
COC(=O)[C@]1(C)CCC[C@@]2(C)C3CC[C@@]4(C)C[C@]3(CCC21)CC(=O)N4 (some centres not stated)	n	n	x	x	n
